Data on 36 compounds can be found in PubChem BioAssay (Tox21).

Inconclusive results are not listed. Activity calls are given as the source filed them. Calls follow the shape of the full dose curve.
% is scaled to controls: 0 for no effect and ±100 for the full control effect.

Chain of 5-hydroxytryptamine receptor 2A (Homo sapiens) (P28223 whole entry, looked up): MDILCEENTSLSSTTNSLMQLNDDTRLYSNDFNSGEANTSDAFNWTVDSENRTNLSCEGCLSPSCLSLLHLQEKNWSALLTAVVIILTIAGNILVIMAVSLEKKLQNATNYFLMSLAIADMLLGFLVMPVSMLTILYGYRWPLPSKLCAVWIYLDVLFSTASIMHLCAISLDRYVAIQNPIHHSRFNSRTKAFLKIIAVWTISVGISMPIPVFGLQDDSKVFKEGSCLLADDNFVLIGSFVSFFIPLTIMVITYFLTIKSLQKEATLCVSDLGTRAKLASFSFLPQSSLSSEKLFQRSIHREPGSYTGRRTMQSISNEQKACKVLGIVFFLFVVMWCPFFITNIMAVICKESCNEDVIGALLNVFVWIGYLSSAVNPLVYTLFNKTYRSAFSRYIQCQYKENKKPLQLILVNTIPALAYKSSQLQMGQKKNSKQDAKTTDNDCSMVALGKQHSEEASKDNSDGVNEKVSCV
Chain of Muscarinic acetylcholine receptor M1 (Homo sapiens) (P11229 whole entry, looked up): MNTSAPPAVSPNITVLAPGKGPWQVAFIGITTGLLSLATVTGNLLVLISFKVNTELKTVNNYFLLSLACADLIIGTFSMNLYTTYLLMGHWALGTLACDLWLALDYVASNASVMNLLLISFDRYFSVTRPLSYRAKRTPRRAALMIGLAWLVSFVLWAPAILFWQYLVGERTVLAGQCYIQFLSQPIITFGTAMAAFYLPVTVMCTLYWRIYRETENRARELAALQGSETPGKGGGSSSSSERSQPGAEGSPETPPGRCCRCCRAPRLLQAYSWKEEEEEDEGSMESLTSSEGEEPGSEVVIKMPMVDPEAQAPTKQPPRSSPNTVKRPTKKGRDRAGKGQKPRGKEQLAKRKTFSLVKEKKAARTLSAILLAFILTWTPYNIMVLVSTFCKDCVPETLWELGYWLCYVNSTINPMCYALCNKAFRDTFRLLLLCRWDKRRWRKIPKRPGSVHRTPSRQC

One experiment concerns the target 5-hydroxytryptamine receptor 2A (Homo sapiens) (UniProt P28223). The experiment in a line: 5-hydroxytryptamine receptor 2A (HTR2A) small molecule antagonists, cell-based qHTS assay (AID 1963586). Also: nearly all actives have a fitted effect of over 45% in size. Also: potency is read from the fitted curve at half-maximal effect. As to conditions: HTR2A-CHO cells, DOI-induced calcium flux, fluorescence; series mostly up to 61.5 µM; activity, negative = inhibition: at the top concentration. A digest of the protocol: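 CHO cells stably expressing human HTR2A were plated for 18 h at 37 C, then loaded with calcium dye for 1 h. Compounds were preincubated 5 min at room temperature before DOI (4 nM solution) was added. Kinetic fluorescence was read for 3 min.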
(In general: Quantitative high-throughput screening tests each substance at several concentrations.)
As to `CCCC1CCC(=O)O1` (centres undefined), the “activity, negative = inhibition” value was 4.72% (inactive).
On the same count and under the same terms, the same measure for `CCN(CC)c1ccc2c(-c3ccc(S(=O)(=O)O)cc3S(=O)(=O)[O-])c3ccc(=[N+](CC)CC)cc-3oc2c1`: 2.06% (inactive).
Same read-out and setting: the same measure for `COc1ccc(/C=C/S(=O)(=O)NC(=O)c2ccc(C)cc2Cl)cc1`: 1.95% (inactive); for `N[C@@H](Cc1cc(I)c(O)c(I)c1)C(=O)O`: -7.96% [at 28.5 µM] (inactive).
On the same count and under the same terms, the same measure for `C=CC(=O)OCC(Br)CBr` (centres undefined): 0.311% (inactive); for `O=C1CCC(C2CCCCC2)CC1`: -8.77% (inactive).
Turning to `COCCC(=O)OC`, the “activity, negative = inhibition” value was -14.8% (inactive).
Same read-out and setting: the same measure for `Cc1nc2ccc(Cl)cc2[nH]1`: -13% (inactive); for `CC(C)(C)C(=O)C(=O)O`: -13% (inactive); for `COc1cccc(O)c1O`: 1.76% (inactive).
In the case of `N=C1C=CC(=C(c2ccc(N)cc2)c2ccc(N)cc2)C=C1`, the Potency was 8400 nM (active).
Consider `O=C1c2ccccc2C(=O)C1c1ccc2ccccc2n1`, for which the “activity, negative = inhibition” value is -17% [at 28.5 µM] (inactive).
As for `CN1CCN(C2=Nc3cc(F)ccc3Cc3ccccc32)CC1`, the Potency was 23.1 nM (active).
As to `CC1=NN(c2ccc(C(=O)O)cc2)C(=O)C1`, the “activity, negative = inhibition” value is 3.49% (inactive).
Still for that read-out and setting: the same measure for `Oc1ccc(Oc2ccccc2)cc1`: -6.44% (inactive); for `COc1ccc(C(=O)c2ccc(OC)cc2O)c(O)c1`: -41.3% (inactive).
The same measure, in the same setting: the same measure for `CCOC(=O)O[C@H](C)OC(=O)c1ccc2c(c1)cc(C(=O)NC1CCN(C(C)C)CC1)n2Cc1cc(-c2ccc(Cl)s2)on1`: -1.79% (inactive).
For the compound `Cc1cccc(N(C)C(=S)Oc2ccc3c(c2)CCC3)c1`, the Potency is 1300 nM (active).
For the compound `CCCC(=O)OCCC(C)C`, the “activity, negative = inhibition” value was 89.9% (inactive).
For `COc1ccccc1NC(=O)c1cc2ccccc2cc1O`, the Potency was 21100 nM (active).
Take `O=C(CCBr)N1CCN(C(=O)CCBr)CC1`: the “activity, negative = inhibition” value is -6.44% [at 28.5 µM] (inactive).
Consider `CN(C)CCC=C1c2ccccc2C=Cc2ccccc21`, for which the Potency is 818 nM (active).
As to `O=C(O)c1cccc(Oc2ccccc2)c1`, the “activity, negative = inhibition” value was 30.2% (inactive).
Consider `CC(c1cc(C(C)(C)C)cc(C(C)(C)C)c1O)c1cc(C(C)(C)C)cc(C(C)(C)C)c1O`, for which the “activity, negative = inhibition” value is -0.331% (inactive).
On the same count and under the same terms, the same measure for `O=Cc1ccccc1[N+](=O)[O-]`: -10.5% (inactive); for `CCC1CCC(CCC(=O)O)C1` (centres undefined): 21% (inactive); for `CCCCCCCCCCCCCCCCCC(=O)OCCCCCCCCCCCCCC(C)C`: 7.11% (inactive).
Same read-out and setting: the same measure for `CCCCCCCCCCCCCCCCCl`: 12.6% [at 12.7 µM] (inactive); for `CCCOC(=O)c1ccc(O)cc1`: 12.8% (inactive); for `CCCCS`: 0.852% (inactive).

The next experiment shares this target. The experiment in a line: 5-hydroxytryptamine receptor 2A (HTR2A) small molecule agonists, cell-based qHTS assay (AID 1963587). Also: nearly all actives have a fitted effect of over 30% in size. Also: potency is read from the fitted curve at half-maximal effect. As to conditions: HTR2A-CHO cells, calcium flux fluorescence, agonist mode; series mostly up to 76.8 µM; activation: at the top concentration. The gist of the method: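 HTR2A-CHO cells, plated 18 h at 37 C/5% CO2, dye-loaded 1 h at 37 C; compounds in DMSO added by pin tool (agonist mode). Intracellular calcium flux read as kinetic fluorescence on FDSS over 2 min at 1 s intervals.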
As for `CCCC1CCC(=O)O1` (centres undefined), the “activation” value is 1.26% (inactive).
On to `CCN(CC)c1ccc2c(-c3ccc(S(=O)(=O)O)cc3S(=O)(=O)[O-])c3ccc(=[N+](CC)CC)cc-3oc2c1`, for which the Potency is 56700 nM (active).
For the compound `COc1ccc(/C=C/S(=O)(=O)NC(=O)c2ccc(C)cc2Cl)cc1`, the “activation” value is -7.01% (inactive).
The same measure, in the same setting: the same measure for `C=CC(=O)OCC(Br)CBr` (centres undefined): -2.17% (inactive); for `O=C1CCC(C2CCCCC2)CC1`: -5.02% (inactive); for `COCCC(=O)OC`: -0.281% (inactive).
The same measure, in the same setting: the same measure for `Cc1nc2ccc(Cl)cc2[nH]1`: -3.57% (inactive); for `CC(C)(C)C(=O)C(=O)O`: -2.08% (inactive); for `COc1cccc(O)c1O`: -0.844% (inactive).
Still for that read-out and setting: the same measure for `N=C1C=CC(=C(c2ccc(N)cc2)c2ccc(N)cc2)C=C1`: 13.9% (inactive); for `O=C1c2ccccc2C(=O)C1c1ccc2ccccc2n1`: -0.0861% [at 35.6 µM] (inactive).
Consider `CN1CCN(C2=Nc3cc(F)ccc3Cc3ccccc32)CC1`, for which the “activation” value is -17.1% [at 35.6 µM] (inactive).
Regarding `CC1=NN(c2ccc(C(=O)O)cc2)C(=O)C1`, the “activation” value is -0.0152% (inactive).
Take `Oc1ccc(Oc2ccccc2)cc1`: the “activation” value is -10.2% (inactive).
Still for that read-out and setting: the same measure for `CC(C)(O)CCCC1=CCC(C=O)CC1` (centres undefined): -0.661% (inactive); for `NS(=O)(=O)Cc1noc2ccccc12`: -1.26% [at 35.6 µM] (inactive).
`COc1ccc(C(=O)c2ccc(OC)cc2O)c(O)c1`: the “activation” value was -0.502% (inactive).
Still for that read-out and setting: the same measure for `CCOC(=O)O[C@H](C)OC(=O)c1ccc2c(c1)cc(C(=O)NC1CCN(C(C)C)CC1)n2Cc1cc(-c2ccc(Cl)s2)on1`: -6.27% (inactive).
Still for that read-out and setting: the same measure for `Cc1cccc(N(C)C(=S)Oc2ccc3c(c2)CCC3)c1`: -13.2% [at 35.6 µM] (inactive); for `CCCC(=O)OCCC(C)C`: -2.51% (inactive); for `COc1ccccc1NC(=O)c1cc2ccccc2cc1O`: -0.721% (inactive).
For the compound `O=C(CCBr)N1CCN(C(=O)CCBr)CC1`, the “activation” value is -1.41% [at 35.6 µM] (inactive).
Still for that read-out and setting: the same measure for `CN(C)CCC=C1c2ccccc2C=Cc2ccccc21`: -0.568% [at 35.6 µM] (inactive); for `O=C(O)c1cccc(Oc2ccccc2)c1`: -0.878% (inactive).
The same measure, in the same setting: the same measure for `COc1ccc([C@@H]2Sc3ccccc3NC(=O)[C@@H]2O)cc1`: -7.8% [at 35.6 µM] (inactive).
Regarding `Oc1ccc(C2CNCCc3c2cc(O)c(O)c3Cl)cc1` (centres undefined), the Potency is 151 nM (active).
Regarding `CC(c1cc(C(C)(C)C)cc(C(C)(C)C)c1O)c1cc(C(C)(C)C)cc(C(C)(C)C)c1O`, the “activation” value is 4.28% (inactive).
With `Nc1ccc(S(=O)(=O)NCc2ccccc2)cc1`, the “activation” value was -9.08% [at 35.6 µM] (inactive).
The same measure, in the same setting: the same measure for `O=Cc1ccccc1[N+](=O)[O-]`: 12% (inactive); for `CCC1CCC(CCC(=O)O)C1` (centres undefined): -0.309% (inactive).
On the same count and under the same terms, the same measure for `CCCCCCCCCCCCCCCCCC(=O)OCCCCCCCCCCCCCC(C)C`: 0.644% (inactive); for `CCCCCCCCCCCCCCCCCl`: -4.65% [at 15.9 µM] (inactive).
As for `CCCOC(=O)c1ccc(O)cc1`, the “activation” value was -4.91% (inactive).
For the compound `CCCCS`, the “activation” value is -1.72% (inactive).

Another experiment has as its target Muscarinic acetylcholine receptor M1 (Homo sapiens) (UniProt P11229). The experiment in a line: Cholinergic receptor muscarinic 1 (CHRM1) small molecule antagonists, cell-based qHTS assay (AID 1963588). Also: nearly all actives have a fitted effect of over 40% in size. The note with it: CHRM1-CHO antagonist mode, calcium flux fluorescence; series mostly up to 61.5 µM; activity, negative = inhibition: at the top concentration. A digest of the protocol:
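Compounds were tested at 15 concentrations in three independent runs. Dye-loaded CHRM1-CHO cells were exposed 5 min at room temperature before stimulation by acetylcholine added at 50nM. Intracellular calcium was read kinetically on FDSS for 3 min.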
As for `CCCC1CCC(=O)O1` (centres undefined), the “activity, negative = inhibition” value was 18.5% (inactive).
The same measure, in the same setting: the same measure for `CCN(CC)c1ccc2c(-c3ccc(S(=O)(=O)O)cc3S(=O)(=O)[O-])c3ccc(=[N+](CC)CC)cc-3oc2c1`: 7.67% (inactive); for `COc1ccc(/C=C/S(=O)(=O)NC(=O)c2ccc(C)cc2Cl)cc1`: -3.67% (inactive); for `N[C@@H](Cc1cc(I)c(O)c(I)c1)C(=O)O`: 7.63% [at 28.3 µM] (inactive).
On the same count and under the same terms, the same measure for `C=CC(=O)OCC(Br)CBr` (centres undefined): -15.3% (inactive).
The same measure, in the same setting: the same measure for `O=C1CCC(C2CCCCC2)CC1`: 11.7% (inactive); for `COc1ccc(C(=O)N2CCN(CC(=O)N3CCOCC3)CC2)cc1`: -18.6% [at 28.3 µM] (inactive); for `COCCC(=O)OC`: 5.35% (inactive).
For `Cc1nc2ccc(Cl)cc2[nH]1`, the “activity, negative = inhibition” value is 0.775% (inactive).
Same read-out and setting: the same measure for `COc1cccc(O)c1O`: -5.71% (inactive).
Same read-out and setting: the same measure for `N=C1C=CC(=C(c2ccc(N)cc2)c2ccc(N)cc2)C=C1`: -8.29% (inactive).
In the case of `O=C1c2ccccc2C(=O)C1c1ccc2ccccc2n1`, the “activity, negative = inhibition” value is 11.9% [at 28.3 µM] (inactive).
On the same count and under the same terms, the same measure for `Oc1ccc(Oc2ccccc2)cc1`: -18.9% (inactive); for `CC(C)(O)CCCC1=CCC(C=O)CC1` (centres undefined): -8.82% (inactive); for `NS(=O)(=O)Cc1noc2ccccc12`: -25.1% [at 28.3 µM] (inactive).
Still for that read-out and setting: the same measure for `COc1ccc(C(=O)c2ccc(OC)cc2O)c(O)c1`: -42.4% (inactive); for `Cc1cccc(N(C)C(=S)Oc2ccc3c(c2)CCC3)c1`: -9.29% [at 28.3 µM] (inactive).
Same read-out and setting: the same measure for `CCCC(=O)OCCC(C)C`: -52.7% (inactive); for `COc1ccccc1NC(=O)c1cc2ccccc2cc1O`: 8.77% (inactive).
On to `O=C(CCBr)N1CCN(C(=O)CCBr)CC1`, for which the “activity, negative = inhibition” value is -49.1% [at 28.3 µM] (inactive).
On the same count and under the same terms, the same measure for `CN(C)CCC=C1c2ccccc2C=Cc2ccccc21`: -0.244% [at 28.3 µM] (inactive).
On the same count and under the same terms, the same measure for `O=C(O)c1cccc(Oc2ccccc2)c1`: -12.9% (inactive).
On the same count and under the same terms, the same measure for `COc1ccc([C@@H]2Sc3ccccc3NC(=O)[C@@H]2O)cc1`: 22.3% [at 28.3 µM] (inactive).
For the compound `Oc1ccc(C2CNCCc3c2cc(O)c(O)c3Cl)cc1` (centres undefined), the “activity, negative = inhibition” value was 16.2% [at 28.3 µM] (inactive).
The same measure, in the same setting: the same measure for `O=Cc1ccccc1[N+](=O)[O-]`: -19.9% (inactive); for `CCC1CCC(CCC(=O)O)C1` (centres undefined): 0.192% (inactive).
As for `CCCCCCCCCCCCCCCCCC(=O)OCCCCCCCCCCCCCC(C)C`, the “activity, negative = inhibition” value was 33.5% (inactive).
Still for that read-out and setting: the same measure for `CCCCCCCCCCCCCCCCCl`: -6.96% [at 12.6 µM] (inactive); for `CCCOC(=O)c1ccc(O)cc1`: 124% (inactive).
Still for that read-out and setting: the same measure for `CCCCS`: 21.5% (inactive).
